Screen size: about 360,000 compounds; about 11,000 (3.1%) were called active. About 2% were inconclusive and are not listed. The sample holds actives, similar compounds and a random draw of the others, so the mix is not that of the screen. Unmarked numbers belong to inactive results. Rule as the data show it: active = fluorescence intensity above about 16000; inconclusive = no clear call, values can overlap the other calls; inactive = below that.
Assay: compound fluorescence in toxin protease inhibitor counterscreen, primary screen, artefact control for toxin protease inhibitor project, biochemical, multiplex microsphere, HTS (AID 624483)
Conditions: compound autofluorescence counterscreen, microsphere flow cytometry; hits give high values
Work on `Nc1ncnc2c1ncn2[C@@H]1O[C@H](C(=O)N2CCCN(Cc3ccccc3F)CC2)[C@@H](O)[C@H]1O` yielded a fluorescence intensity of 5460. `COc1ccc(C(C)=O)cc1COc1ccc(Cl)c(C)c1` showed a fluorescence intensity of 5920. In the case of `CCCNC(=O)C1(C)CCN(C(=O)c2ccccc2OC(F)(F)F)C1` (centres undefined), the fluorescence intensity is reported as 3700. In the case of `O=P(c1cccs1)(c1cccs1)c1cccs1`, the fluorescence intensity is reported as 22500 (active). With `COc1ccc(OC)c(CNC(=O)C2CCCN(c3nc4ccccc4o3)C2)c1` (centres undefined) the fluorescence intensity was 15800. `CC(=O)c1ccc(N2CCN(S(=O)(=O)c3ccc4c(c3)CC(=O)N4C)CC2)cc1` showed a fluorescence intensity of 4560. For `CCCCc1c(O)nc2n(c1=O)CCS2`, the fluorescence intensity was 22100 (active). For `CC(C)C[C@H]1CNC(=O)C(=O)N1C[C@H]1CCCN1C[C@H](Cc1ccc(O)cc1)N1C[C@H](CC(C)C)N(CC2CCCCCC2)C(=O)C1=O`, the fluorescence intensity was 4880. With `COCCCn1c(SCc2cccc(OC)c2)nc2cc(OC)c(OC)cc2c1=N` the fluorescence intensity was 23400 (active). `Cc1ccc(Cn2c(C)c(C(=O)NCc3ccccc3C(F)(F)F)sc2=O)cc1` showed a fluorescence intensity of 5600. For `COc1ccc(OCCCC(=O)Oc2ccc(OC)cc2)cc1`, the fluorescence intensity was 21300 (active). Work on `Cc1ccc(S(=O)(=O)N2CCC(C)CC2)cc1C(=O)NCc1ccccn1` yielded a fluorescence intensity of 5690. For `CN(CC1CCCN(CCc2cccc(C(F)(F)F)c2)C1)C(=O)c1ccc2nc[nH]c2c1` (centres undefined), the fluorescence intensity was 5960. For `COCCNc1nc(NCc2ccc(NC(C)=O)cc2)c2sccc2n1`, the fluorescence intensity was 3410. Compound `CC(=O)C1=C(O)C(=O)N(c2ccc(S(N)(=O)=O)cc2)C1c1ccccc1F` (centres undefined) has a fluorescence intensity of 2660. Work on `CC1(C)C2CCC1(CS(=O)(=O)NCCc1c[nH]c3ccccc13)C(=O)C2` (centres undefined) yielded a fluorescence intensity of 3440. In the case of `COc1cc(OC)cc(-c2nc3nc(C)c(CCC(=O)NCc4ccco4)c(C)n3n2)c1`, the fluorescence intensity is reported as 21000 (active). For `O=C(NCC1CCCO1)/C(=C/c1ccc(Cl)cc1)NC(=O)c1ccccc1` (centres undefined), the fluorescence intensity was 2550. For `C#CC(C)(C)NC(=O)CSc1nc2c(c(=O)n(C)c(=O)n2C)n1CCCC`, the fluorescence intensity was 5580. Compound `CCc1cc(=O)oc2cc(C)cc(OCC(=O)N3CCC[C@@H]3C(=O)O)c12` has a fluorescence intensity of 5750. `Nc1c(N(Cc2ccco2)C(=O)c2cccc(F)c2)c(=O)[nH]c(=O)n1Cc1ccccc1` gave a fluorescence intensity of 6060. Compound `N#Cc1cccc(NC(=O)c2cc(C3CCCCN3C(=O)CCc3ccccc3)on2)c1` (centres undefined) has a fluorescence intensity of 4290. With `COc1ccc(C(C#N)=C2C=CC(=NO)c3ccccc32)cc1` the fluorescence intensity was 5680. `CCOC(=O)C(Sc1ncc(C#N)c(N)n1)C(C)C` (centres undefined) gave a fluorescence intensity of 2490. For `CCOC(=O)C1(C)NC(c2ccco2)C2C(=O)N(c3ccccc3)C(=O)C21` (centres undefined), the fluorescence intensity was 4000. In the case of `CCc1nc2ccc(C(=O)NCCNC(C)=O)cn2c1N(CC)Cc1cccc(Br)c1`, the fluorescence intensity is reported as 3860. `CN(c1cccc(NC(=O)c2ccc(CN3CCc4ccccc4C3)cc2)c1)S(C)(=O)=O` showed a fluorescence intensity of 3600. In the case of `Fc1ccc(-n2c(Cc3ccccc3)nnc2SCc2nc(-c3ccc(Cl)cc3)no2)cc1`, the fluorescence intensity is reported as 25000 (active). `Cc1c(NC(=O)c2cc(-c3ccc(Br)cc3)on2)c(=O)n(-c2ccccc2)n1C` showed a fluorescence intensity of 5870. Compound `O=C(CCC1CCCN(Cc2ccc(O)c(Cl)c2)C1)NCc1ccccc1F` (centres undefined) has a fluorescence intensity of 4480. Work on `COc1ccc(O)c(/C=N/N=C/c2cccc([N+](=O)[O-])c2)c1` yielded a fluorescence intensity of 3450. `COc1ccc(/C=C2/CCCc3ccccc3C2=O)cc1` gave a fluorescence intensity of 3030. For `Cc1cccc(-n2ncc(C#N)c2-n2cccc2)c1`, the fluorescence intensity was 19100 (active). Compound `COc1ccc(NC(=O)CN(Cc2ccccc2)S(C)(=O)=O)cc1OC` has a fluorescence intensity of 2130. `C[C@H]1CN([C@@H](C)CO)C(=O)Cc2cc(NS(C)(=O)=O)ccc2O[C@@H]1CN(C)CC1CC1` gave a fluorescence intensity of 3570. In the case of `CCOc1ccc(NC(=O)CCNC(=O)c2ccc(Br)cc2)cc1`, the fluorescence intensity is reported as 3030. For `COC(=O)[C@@]1(Cc2ccc(F)cc2)[C@H]2c3cc(C(=O)N4CCCC4)n(Cc4ccc(OC(F)(F)F)cc4)c3C[C@H]2CN1C(=O)c1ccccc1`, the fluorescence intensity was 4360. In the case of `COc1ccc(NC(=O)CSc2nc3ccccc3c(=O)n2C)cc1`, the fluorescence intensity is reported as 3680. With `CC(=O)N(OCc1ccc(OC(C)C)c(Cl)c1)C(C)=O` the fluorescence intensity was 4420. For `Nc1scc[n+]1Cc1cccc2cccnc12`, the fluorescence intensity was 3430. Work on `COc1ccc(OC)c(NC(=O)c2cc(-c3cc(F)ccc3OCC3CCCO3)n[nH]2)c1` (centres undefined) yielded a fluorescence intensity of 3690. Work on `CN1OC[C@@H]2CN(C(=O)c3cccnc3)[C@H](c3ccc(N4CCCCC4)cc3)C[C@@H]21` yielded a fluorescence intensity of 4430. For `COC(=O)CN1C(=O)C2(C(C(=O)OC)=C(N)Oc3ccccc32)C2=C1CC(C)(C)CC2=O` (centres undefined), the fluorescence intensity was 23500 (active). Compound `O=C(COc1ccc(Cl)cc1)Nc1ccc2c(c1)OCO2` has a fluorescence intensity of 3940. In the case of `COc1ccc(-n2cnnc2SCC(=O)Nc2cccc(S(N)(=O)=O)c2)cc1`, the fluorescence intensity is reported as 5460. Work on `N[C@@H](Cc1ccccc1)C(=O)N1CCOCC1` yielded a fluorescence intensity of 3920. Work on `CN(Cc1ccccc1F)c1cc2c(c3c1ccn3C)C1CCC2O1` (centres undefined) yielded a fluorescence intensity of 5510. Work on `COc1cccc(CN2CCC(C(=O)NC(c3ccc4c(c3)OCO4)c3ccccn3)CC2)c1` (centres undefined) yielded a fluorescence intensity of 3800. For `Cc1noc(C)c1CSc1nnc2ccc3ccccc3n12`, the fluorescence intensity was 23000 (active). For `Cc1c(C(=O)NNC(=O)c2ccncc2)oc2ccccc12`, the fluorescence intensity was 6810. With `O=C1NC2(CCCCC2)N=C1c1ccccc1` the fluorescence intensity was 24900 (active). For `O=C(NCc1cccnc1)c1cccnc1Sc1ccc(Cl)cc1`, the fluorescence intensity was 16900 (active). For `Cc1ccc(C2SCC(=O)N2c2ccccc2)cc1` (centres undefined), the fluorescence intensity was 3540. With `CCNc1nc(NC(C)C)nc(OCCOC(=O)c2ccccc2)n1` the fluorescence intensity was 22900 (active). In the case of `C[C@@H]1CN([C@@H](C)CO)C(=O)c2cc(Br)cnc2O[C@H]1CN(C)Cc1ccc(-c2ccccc2)cc1`, the fluorescence intensity is reported as 2930. With `CCCCOc1ccc(NC(=O)CSCC(=O)OCC)cc1` the fluorescence intensity was 21000 (active). `CCOc1ccc(-c2n[nH]c(=S)n2/N=C/c2cc3c(cc2[N+](=O)[O-])OCO3)cc1` showed a fluorescence intensity of 7340. Compound `CS(=O)(=O)Nc1cccc(C2=NN(S(=O)(=O)c3ccccc3)C(c3cccs3)C2)c1` (centres undefined) has a fluorescence intensity of 8170. For `COCCNC(=O)C1CCCN(Cc2ccccc2Cl)CC1` (centres undefined), the fluorescence intensity was 3660. `COCCn1c(SCC(=O)Nc2cc(Cl)ccc2OC)nc2c(c1=O)SC(C)C2` (centres undefined) gave a fluorescence intensity of 4110. In the case of `Cc1ccccc1CSc1nnc(-c2cccnc2)n1N`, the fluorescence intensity is reported as 2660. For `CCC(C)[C@H](NC(=O)N1c2ccccc2NC(=O)[C@@H]1C(C)C)C(=O)N[C@@H](Cc1ccccc1)C(=O)O` (some centres undefined), the fluorescence intensity was 3920. Work on `CCNC(=O)c1cc2c(c(-c3cccc(-c4cncnc4)c3)n1)[C@H](CCO)N(C(C)=O)C2` yielded a fluorescence intensity of 6050. For `CCCc1c(-c2ccccc2F)ncn1Cc1ccccc1OC`, the fluorescence intensity was 6360. For `O=C(CNS(=O)(=O)c1ccc(Br)s1)NCc1ccc2c(c1)OCO2`, the fluorescence intensity was 24800 (active). `c1ccc2c(c1)C(=NC1CCCCC1)NC2=NC1CCCCC1` showed a fluorescence intensity of 8360. In the case of `COc1ccccc1-c1cc2nc(NCc3cccc(Cl)c3)ccn2n1`, the fluorescence intensity is reported as 3660. For `Cc1ccc(C(=O)c2ccc(N3CCN(C)CC3)c([N+](=O)[O-])c2)cc1`, the fluorescence intensity was 2490. Work on `CN(C)c1ccc(N/C=C/C(=O)C(F)(F)F)cc1` yielded a fluorescence intensity of 3470. `C=C(Br)Cn1c(CCCC)nc2ccccc21` showed a fluorescence intensity of 3410. In the case of `CCCc1nc2oc3c(OCC)ncnc3c2c2c1COC(C)(C)C2`, the fluorescence intensity is reported as 19200 (active). Work on `Cc1ccccc1N1CCN(S(=O)(=O)c2ccc3ccccc3c2)CC1` yielded a fluorescence intensity of 4580. With `COc1ccccc1-n1ccnc1SCC(=O)NC(C)(C)C` the fluorescence intensity was 3990. For `COc1cccc(N2CCN(C(=O)Nc3ccc4c(c3)NC(=O)CO4)CC2)c1`, the fluorescence intensity was 19600 (active). `O=C1NC[C@@H](CCCCN2CCN(CCc3ccc(O)cc3)C(=O)C2=O)N(CC2CCCCC2)C1=O` showed a fluorescence intensity of 6050. For `COc1ncnc2sc3c(c12)CCCC3`, the fluorescence intensity was 23600 (active). Compound `O=c1cc(CN2CCCCCCC2)c2c(ccc3ccccc32)o1` has a fluorescence intensity of 5650. Work on `CCn1c(=N)c(S(=O)(=O)c2ccc(F)cc2)cc2c(=O)n3ccccc3nc21` yielded a fluorescence intensity of 2990. For `Cc1ccccc1N1CC(c2nc3ccccc3[nH]2)CC1=O` (centres undefined), the fluorescence intensity was 20000 (active). For `CCN(CC)C(=O)c1ccc(NC(=O)c2cc(-n3cnnc3)ccc2Cl)cc1`, the fluorescence intensity was 23800 (active). For `O=C(NCCc1ccccn1)c1cccnc1Oc1ccc(Cl)cc1`, the fluorescence intensity was 5560. Compound `Cn1c(=O)c2c(nc(SCCNS(=O)(=O)c3ccccc3)n2C)n(C)c1=O` has a fluorescence intensity of 10500. `Cc1nc(-c2ccccc2)cn2c1nc1ccccc12` showed a fluorescence intensity of 2360. `COc1ccc(OC)c(NC(=O)N[C@H](Cc2ccccc2)C(=O)NN)c1` gave a fluorescence intensity of 5710. In the case of `CCOC(=O)c1cc2cc(C)ccc2[nH]1`, the fluorescence intensity is reported as 4370. Work on `CCCCNc1nc2c(c(=O)n(C)c(=O)n2C)n1Cc1cccc(OC)c1` yielded a fluorescence intensity of 4560. In the case of `COc1cccc(NC(=O)N2CCCC2C(=O)NC2CCCCC2)c1` (centres undefined), the fluorescence intensity is reported as 6160. With `COc1cc(C(=O)NN(CCC#N)C2=NS(=O)(=O)c3ccccc32)cc(OC)c1OC` the fluorescence intensity was 4420. In the case of `N#Cc1ccccc1NC(=O)c1ccc2c(c1)OCO2`, the fluorescence intensity is reported as 3490. `COCCNC(=O)c1ccc(S(=O)(=O)c2ccc(Cl)cc2)c(NC(C)=O)c1` showed a fluorescence intensity of 3030. `O=C(NCCS(=O)(=O)N1CCN(c2ccccc2)CC1)c1cc(=O)c2ccccc2o1` gave a fluorescence intensity of 2940. With `Cc1ccc(C)c(C(O)c2ncc(-c3cccc4ccccc34)[nH]2)c1` (centres undefined) the fluorescence intensity was 3640. With `Cc1cc(/C=C2/NC(=O)NC2=O)c(C)n1-c1cccnc1` the fluorescence intensity was 8090. `CCCNC(=O)C1(C)CCN1C(=O)Cc1ccc(-c2ccccc2)cc1` (centres undefined) gave a fluorescence intensity of 3250.

From PubChem BioAssay AID624483 (NMMLSC, 2012)
